In PubChem BioAssay AID1159580 (chemical genetic matrix, 2015):
Screen size: about 5,500 compounds; about 2,000 (36%) were called active. About 18% were inconclusive and are not listed. The list shows a part of the results. Values without a mark were called inactive. Rule as the data show it: active = normalized growth mostly below about 0.91 (no sharp cut-off); inconclusive = no clear call, values can overlap the other calls; inactive = mostly above about 0.92.

Test: chemical genetic growth profiling, strain panel (AID 1159580);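 also: tested at 20 µM; growth read once vehicle control cultures reached saturation at 30 °C; 1 = growth at the plate median or of vehicle wells; lower values mean less growth of the strain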
Settings: S. cerevisiae deletion strains, growth OD
[1] = locus YAL013W, strain DEP1, hits give low values
[2] = locus YBR229C, strain ROT2, hits give low values
[3] = locus YDL101C, strain DUN1, hits give low values
[4] = locus YDL134C, strain PPH21, hits give low values
[5] = locus YDR150W, strain NUM1, hits give low values
[6] = locus YEL061C, strain CIN8, hits give low values
[7] = locus YGR078C, strain PAC10, hits give low values
[8] = locus YHR030C, strain SLT2, hits give low values
[9] = locus YHR087W, strain rtc3, hits give low values
[10] = locus YJR043C, strain POL32, hits give low values
[11] = locus YJR075W, strain HOC1, hits give low values
[12] = locus YLR039C, strain RIC1, hits give low values
[13] = locus YLR058C, strain SHM2 (second series), hits give low values
[14] = locus YLR085C, strain ARP6, hits give low values
[15] = locus YLR262C, strain YPT6, hits give low values
[16] = locus YML094W, strain GIM5, hits give low values
[17] = locus YMR219W, strain ESC1, hits give low values
[18] = locus YMR263W, strain SAP30, hits give low values
[19] = locus YNL153C, strain GIM3, hits give low values
[20] = locus YNL298W, strain CLA4 (second series), hits give low values
[21] = locus YNL322C, strain KRE1, hits give low values
[22] = locus YNR030W, strain Alg12, hits give low values
[23] = locus YPL055C, strain LGE1, hits give low values
[24] = locus YPL241C, strain CIN2, hits give low values
[25] = locus YPR135W, strain CTF4, hits give low values

CCCS(=O)(=O)c1c(C)c(C)n(Cc2ccccc2)c1N
normalized growth [1]: 1.02
normalized growth [2]: 1.01
normalized growth [3]: 0.972
normalized growth [4]: 0.999
normalized growth [5]: 1
normalized growth [6]: 0.999
normalized growth [7]: 1
normalized growth [8]: 1.06
normalized growth [9]: 1
normalized growth [10]: 0.997
normalized growth [11]: 0.99
normalized growth [12]: 1.05
normalized growth [13]: 1
normalized growth [14]: 1.27 [resistant] (active)
normalized growth [15]: 1.03
normalized growth [16]: 1.04
normalized growth [17]: 1
normalized growth [18]: 0.999
normalized growth (locus YMR307W, strain GAS1, hits give low values): 1.14
normalized growth [19]: 1
normalized growth [20]: 1.02
normalized growth [21]: 0.999
normalized growth [22]: 1.02
normalized growth (locus YOL006C, strain TOP1, hits give low values): 1.2
normalized growth [23]: 1.06
normalized growth [24]: 1.1
normalized growth [25]: 1.15

Cc1cccc(Cn2c(C)c(C)c(S(=O)(=O)c3ccccc3)c2N)c1C
normalized growth [1]: 1.03
normalized growth [2]: 1.01
normalized growth [3]: 0.98
normalized growth [4]: 0.978
normalized growth [5]: 1.01
normalized growth [6]: 0.998
normalized growth [7]: 1.03
normalized growth (locus YGR229C, strain SMI1, hits give low values): 0.984
normalized growth [8]: 0.917
normalized growth [9]: 1.01
normalized growth (locus YJL187C, strain SWE1, hits give low values): 0.996
normalized growth [10]: 1
normalized growth [11]: 0.996
normalized growth (locus YKL190W, strain CNB1, hits give low values): 0.987
normalized growth [12]: 0.803
normalized growth [13]: 0.999
normalized growth [14]: 1.24 [resistant] (active)
normalized growth [15]: 0.873
normalized growth [16]: 1.05
normalized growth [17]: 1.01
normalized growth [18]: 1.01
normalized growth (locus YNL128W, strain TEP1, hits give low values): 0.998
normalized growth [19]: 1.04
normalized growth [20]: 0.98
normalized growth [21]: 1
normalized growth [22]: 1.01
normalized growth [23]: 1.06
normalized growth [24]: 1.03
normalized growth [25]: 1.16
